# Measured values reported in PubChem BioAssay (EPA / NIEHS).
# Results filed as inconclusive are left out. Calls of active or inactive are those of the source. How the source made its calls: active means hit-call score of the fitted dose curve at least 0.9, where 1 is the maximum; inconclusive means response in the unintended direction; inactive means score below 0.9.
# What was measured:
# [1] = target: human Protein Tyrosine Phosphatase Non-receptor Type 9 (PTPN9), PTPN9 (gene 5780) (UniProt P43378); assay: NVS_ENZ_hPTPN9: NovaScreen (NVS) Enzymatic Assay for human Protein Tyrosine Phosphatase Non-receptor Type 9 (PTPN9) (AID 2283209)
# Outline: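 Sf9-expressed enzyme in a cell-free assay, fluorescence read 1.33 h after dosing with mobility-shift separation of substrate and product. Tested at 25 uM in duplicate, then up to 50 uM; signal loss versus DMSO.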
# [2] = target: human SRC Proto-Oncogene, Non-receptor Tyrosine Kinase (SRC), SRC (gene 6714) (UniProt P12931); assay: NVS_ENZ_hSRC: NovaScreen (NVS) Enzymatic Assay for human SRC Proto-Oncogene, Non-receptor Tyrosine Kinase (SRC) (AID 2283223)
# Outline: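 Compounds passing 30% inhibition at 25 uM (duplicate) were titrated to a top concentration of 50 uM. Enzyme activity read by fluorescence with mobility-shift substrate/product separation after 1 h; DMSO baseline.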
# [3] = target: human Tropomyosin Receptor Kinase A (TRKA), NTRK1 (gene 4914) (UniProt P04629); assay: NVS_ENZ_hTrkA: NovaScreen (NVS) Enzymatic Assay for human Tropomyosin Receptor Kinase A (TRKA) (AID 2283224)
# Outline: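 Compounds were screened at 25 uM in duplicate, then concentration series to a 50 uM top for those meeting threshold (e.g. 30% inhibition). Enzyme was recombinant human TrkA, incubated 1 h. Product formation was quantified by fluorescence after mobility-shift separation.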
# [4] = target: human Vascular Endothelial Growth Factor Receptor 1 (VEGFR1), FLT1 (gene 2321) (UniProt P17948); assay: NVS_ENZ_hVEGFR1: NovaScreen (NVS) Enzymatic Assay for human Vascular Endothelial Growth Factor Receptor 1 (VEGFR1) (AID 2283226)
# Outline: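 Kinase activity of recombinant human VEGFR1 was read by fluorescence after electrophoretic separation of product from substrate, 1 h post-dosing; initial duplicate single-point testing at 25 uM, followed by concentration-series follow-up, with DMSO as baseline.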
# [5] = target: human Vascular Endothelial Growth Factor Receptor 3 (VEGFR3), FLT4 (gene 2324) (UniProt P35916); assay: NVS_ENZ_hVEGFR3: NovaScreen (NVS) Enzymatic Assay for human Vascular Endothelial Growth Factor Receptor 3 (VEGFR3) (AID 2283229)
# Outline: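 Chemicals first run in duplicate at 25 uM, with actives re-tested in concentration series to a top of 50 uM. Recombinant VEGFR3 activity measured after 1 h via fluorescence with mobility-shift product separation; inhibition fitted relative to DMSO.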
# [6] = target: Tyrosine-protein phosphatase non-receptor type 11 (Homo sapiens) (UniProt Q06124); assay: NVS_ENZ_hPTPN11: NovaScreen (NVS) Enzymatic Assay for human Protein Tyrosine Phosphatase Non-receptor Type 11 (PTPN11) (AID 2283202)
# Outline: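 Compounds first tested in duplicate at 25 uM; those reaching ~30% inhibition rerun in singleton concentration-response, top 50 uM. Phosphatase activity measured after 0.5 h by fluorescence with mobility-shift separation, relative to DMSO.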
# [7] = target: Tyrosine-protein phosphatase non-receptor type 12 (Homo sapiens) (UniProt Q05209); assay: NVS_ENZ_hPTPN12: NovaScreen (NVS) Enzymatic Assay for human Protein Tyrosine Phosphatase Non-receptor Type 12 (PTPN12) (AID 2283204)
# Outline: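 Single-concentration duplicates (25 uM) preceded singleton concentration-response up to 50 uM for chemicals passing threshold. Cell-free recombinant PTPN12 activity was read 1.33 h after dosing via fluorescence after mobility-shift separation; loss of signal versus DMSO.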
# [8] = target: human Protein Tyrosine Phosphatase Non-receptor Type 4 (PTPN4), PTPN4 (gene 5775) (UniProt P29074); assay: NVS_ENZ_hPTPN4: NovaScreen (NVS) Enzymatic Assay for human Protein Tyrosine Phosphatase Non-receptor Type 4 (PTPN4) (AID 2283208)
# Outline: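 Screened in duplicate at 25 uM, with hits then titrated to a top concentration of 50 uM. Recombinant Sf9-derived PTPN4 turnover was read by fluorescence with electrophoretic separation, 1.33 h after compound addition. DMSO served as baseline.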
# [9] = target: human Sirtuin 2 (SIRT2), SIRT2 (gene 22933) (UniProt Q8IXJ6); assay: NVS_ENZ_hSIRT2: NovaScreen (NVS) Enzymatic Assay for human Sirtuin 2 (SIRT2) (AID 2283217)
# Outline: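 Single-point duplicate screen at 25 uM, then concentration-response (max 50 uM) for chemicals passing threshold. Enzyme activity of recombinant human SIRT2 measured after 1 hr by fluorescence with mobility-shift separation of product; DMSO baseline.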
# [10] = target: Tyrosine-protein phosphatase non-receptor type 14 (Homo sapiens) (UniProt Q15678); assay: NVS_ENZ_hPTPN14: NovaScreen (NVS) Enzymatic Assay for human Protein Tyrosine Phosphatase Non-receptor Type 14 (PTPN14) (AID 2283206)
# Outline: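 Fluorescent substrate turnover by recombinant human PTPN14 was measured 0.5 h after compound addition, with substrate and product separated by mobility shift. Single-point screening at 25 uM, then concentration-response up to 50 uM for chemicals meeting threshold (e.g., 30% inhibition).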
# [11] = target: rabbit Imidazoline 2 Central (I2C), CKB (gene 100009085) (UniProt P00567); assay: NVS_ENZ_rabI2C: NovaScreen (NVS) Enzymatic Assay for rabbit Imidazoline 2 Central (I2C) (AID 2283228)
# Outline: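 Rabbit brain membranes, cell-free; readout by filter-based scintillation counting 1.5 hours after dosing, loss of signal vs DMSO. Initial duplicate test at 25 uM, then concentration-response with 50 uM top concentration.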
# [12] = target: human Sirtuin 1 (SIRT1), SIRT1 (gene 23411) (UniProt Q96EB6); assay: NVS_ENZ_hSIRT1: NovaScreen (NVS) Enzymatic Assay for human Sirtuin 1 (SIRT1) (AID 2283219)
# Outline: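 Cell-free recombinant SIRT1 with a fluorescent substrate; substrate and product separated by electrophoretic mobility shift and read by fluorescence intensity, 1 h after dosing. Primary screen at 25 uM in duplicate; hits re-run in concentration-response up to 50 uM, relative to DMSO.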
# [13] = target: human Protein Tyrosine Phosphatase Non-receptor Type 1 (PTPN1), PTPN1 (gene 5770) (UniProt P18031); assay: NVS_ENZ_hPTPN1: NovaScreen (NVS) Enzymatic Assay for human Protein Tyrosine Phosphatase Non-receptor Type 1 (PTPN1) (AID 2283201)
# Outline: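 Chemicals were first tested in duplicate at 25 uM, and those passing threshold went on to singleton concentration series topping at 50 uM. Recombinant enzyme, specific substrate, product separated by mobility shift, fluorescence read at 1.33 h; activity loss relative to DMSO.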
# [14] = target: human Protein Tyrosine Phosphatase Non-receptor Type 6 (PTPN6), PTPN6 (gene 5777) (UniProt P29350); assay: NVS_ENZ_hPTPN6: NovaScreen (NVS) Enzymatic Assay for human Protein Tyrosine Phosphatase Non-receptor Type 6 (PTPN6) (AID 2283210)
# Outline: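 Recombinant human PTPN6 from SF9 cells, enzyme activity followed by fluorescence after mobility-shift separation of substrate and product at 1.33 h. Chemicals first tested at a single 25 uM in duplicate, then confirmed across concentration series; loss of signal relative to DMSO.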
# [15] = target: human Rho Associated Coiled-coil Containing Protein Kinase 1 (ROCK1), ROCK1 (gene 6093) (UniProt Q13464); assay: NVS_ENZ_hROCK1: NovaScreen (NVS) Enzymatic Assay for human Rho Associated Coiled-coil Containing Protein Kinase 1 (ROCK1) (AID 2283214)
# Outline: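 Compounds first run in duplicate at 25 uM against recombinant human ROCK1, then followed in concentration series. Kinase activity was read 1 h post-dosing by fluorescence with mobility-shift separation, as signal loss relative to DMSO.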
# [16] = target: Tyrosine-protein phosphatase non-receptor type 13 (Homo sapiens) (UniProt Q12923); assay: NVS_ENZ_hPTPN13: NovaScreen (NVS) Enzymatic Assay for human Protein Tyrosine Phosphatase Non-receptor Type 13 (PTPN13) (AID 2283205)
# Outline: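 Screened first at a single 25 uM in duplicate; compounds passing the threshold (e.g. 30% inhibition) were rerun in concentration series, top 50 uM. Recombinant enzyme, fluorescent substrate, mobility-shift separation, 0.5 h read. Data fitted as inhibition relative to DMSO.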
# [17] = target: human Protein Tyrosine Phosphatase Receptor Type F (PTPRF), PTPRF (gene 5792) (UniProt P10586); assay: NVS_ENZ_hPTPRF: NovaScreen (NVS) Enzymatic Assay for human Protein Tyrosine Phosphatase Receptor Type F (PTPRF) (AID 2283213)
# Outline: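 Cell-free fluorescence enzyme assay with recombinant protein and substrate; product separated by electrophoretic mobility shift. Read 1 h after dosing, single 25 uM duplicate screen, then concentration-response up to 50 uM; loss of signal vs DMSO.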
# [18] = target: human Sirtuin 3 (SIRT3), SIRT3 (gene 23410) (UniProt Q9NTG7); assay: NVS_ENZ_hSIRT3: NovaScreen (NVS) Enzymatic Assay for human Sirtuin 3 (SIRT3) (AID 2283222)
# Outline: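 Cell-free enzyme assay with recombinant protein and fluorescent substrate, product separated by electrophoretic mobility shift; read 1 hour after dosing. Screened in duplicate at 25 uM, then singleton concentration-response up to 50 uM; loss of signal versus DMSO.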
# [19] = target: human Protein Tyrosine Phosphatase Receptor Type B (PTPRB), PTPRB (gene 5787) (UniProt P23467); assay: NVS_ENZ_hPTPRB: NovaScreen (NVS) Enzymatic Assay for human Protein Tyrosine Phosphatase Receptor Type B (PTPRB) (AID 2283211)
# Outline: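 Recombinant human PTPRB with a fluorescent substrate, product separated by electrophoretic mobility shift; read 1 h after dosing. Primary screen in duplicate at 25 uM; actives then retested in concentration series; loss of signal versus DMSO.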
# [20] = target: human Protein Tyrosine Phosphatase Receptor Type M (PTPRM), PTPRM (gene 5797) (UniProt P28827); assay: NVS_ENZ_hPTPRM: NovaScreen (NVS) Enzymatic Assay for human Protein Tyrosine Phosphatase Receptor Type M (PTPRM) (AID 2283215)
# Outline: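 Read-out is fluorescence after electrophoretic separation of substrate and product, taken 1.33 h post-dosing with recombinant enzyme. Compounds screened at 25 uM in duplicate, then concentration series for actives; activity as signal loss relative to DMSO.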
# Chain of human Vascular Endothelial Growth Factor Receptor 1 (VEGFR1), FLT1 (gene 2321) (P17948 whole entry, looked up): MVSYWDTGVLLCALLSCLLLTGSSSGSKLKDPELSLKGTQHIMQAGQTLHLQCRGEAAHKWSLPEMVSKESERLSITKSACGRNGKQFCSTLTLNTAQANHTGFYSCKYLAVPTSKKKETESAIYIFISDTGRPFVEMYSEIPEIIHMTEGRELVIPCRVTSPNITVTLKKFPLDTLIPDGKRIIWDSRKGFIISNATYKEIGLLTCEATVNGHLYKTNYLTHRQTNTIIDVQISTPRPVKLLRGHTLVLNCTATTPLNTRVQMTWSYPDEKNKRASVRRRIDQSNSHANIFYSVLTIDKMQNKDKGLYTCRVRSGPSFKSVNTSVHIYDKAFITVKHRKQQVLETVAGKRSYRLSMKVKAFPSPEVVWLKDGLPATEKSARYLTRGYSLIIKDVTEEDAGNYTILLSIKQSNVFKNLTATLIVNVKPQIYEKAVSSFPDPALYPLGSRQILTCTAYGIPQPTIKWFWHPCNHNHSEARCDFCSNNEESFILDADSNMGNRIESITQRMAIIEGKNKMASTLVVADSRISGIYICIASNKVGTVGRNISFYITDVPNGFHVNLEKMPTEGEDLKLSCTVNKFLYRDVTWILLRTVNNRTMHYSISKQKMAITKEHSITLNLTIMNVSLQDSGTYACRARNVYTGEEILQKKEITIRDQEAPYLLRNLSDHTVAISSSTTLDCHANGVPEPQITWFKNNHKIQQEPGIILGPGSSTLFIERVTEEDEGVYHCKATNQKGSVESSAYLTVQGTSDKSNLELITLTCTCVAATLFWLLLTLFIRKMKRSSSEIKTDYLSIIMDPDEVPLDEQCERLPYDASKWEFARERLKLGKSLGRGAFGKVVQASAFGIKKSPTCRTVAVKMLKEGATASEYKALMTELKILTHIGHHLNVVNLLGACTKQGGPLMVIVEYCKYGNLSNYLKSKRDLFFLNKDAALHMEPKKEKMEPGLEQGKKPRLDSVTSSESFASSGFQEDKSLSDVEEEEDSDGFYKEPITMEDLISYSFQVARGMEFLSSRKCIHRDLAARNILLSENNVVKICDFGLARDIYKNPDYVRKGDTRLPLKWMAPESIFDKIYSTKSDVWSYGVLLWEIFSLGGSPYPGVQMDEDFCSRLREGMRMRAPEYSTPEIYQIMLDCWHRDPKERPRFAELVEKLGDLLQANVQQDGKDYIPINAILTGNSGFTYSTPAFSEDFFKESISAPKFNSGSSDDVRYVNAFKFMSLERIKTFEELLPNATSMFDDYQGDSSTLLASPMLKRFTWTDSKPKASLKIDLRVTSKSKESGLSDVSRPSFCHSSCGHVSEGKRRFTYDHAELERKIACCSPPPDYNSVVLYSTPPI
# Chain of Tyrosine-protein phosphatase non-receptor type 12 (Homo sapiens) (Q05209 whole entry, looked up): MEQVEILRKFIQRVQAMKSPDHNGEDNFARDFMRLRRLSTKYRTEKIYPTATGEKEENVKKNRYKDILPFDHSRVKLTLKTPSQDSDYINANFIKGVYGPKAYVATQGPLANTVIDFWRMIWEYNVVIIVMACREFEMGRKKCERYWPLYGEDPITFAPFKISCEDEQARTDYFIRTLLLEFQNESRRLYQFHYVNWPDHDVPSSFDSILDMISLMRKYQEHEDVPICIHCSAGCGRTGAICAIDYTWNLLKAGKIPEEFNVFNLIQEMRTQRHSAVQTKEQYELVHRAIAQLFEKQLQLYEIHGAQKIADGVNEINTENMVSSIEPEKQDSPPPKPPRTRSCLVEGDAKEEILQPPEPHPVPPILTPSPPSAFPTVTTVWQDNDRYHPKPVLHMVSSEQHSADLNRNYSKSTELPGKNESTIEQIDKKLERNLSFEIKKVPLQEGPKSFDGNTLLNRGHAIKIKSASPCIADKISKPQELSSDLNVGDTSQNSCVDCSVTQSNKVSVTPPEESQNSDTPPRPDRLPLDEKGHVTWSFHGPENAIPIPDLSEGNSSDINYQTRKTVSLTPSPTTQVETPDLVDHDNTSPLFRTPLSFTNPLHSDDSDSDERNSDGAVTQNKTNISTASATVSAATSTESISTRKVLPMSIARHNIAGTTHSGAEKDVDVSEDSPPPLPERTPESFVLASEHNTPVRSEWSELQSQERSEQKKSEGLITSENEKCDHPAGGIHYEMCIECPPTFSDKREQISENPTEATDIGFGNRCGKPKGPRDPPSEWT
# Chain of human Vascular Endothelial Growth Factor Receptor 3 (VEGFR3), FLT4 (gene 2324) (P35916 whole entry, looked up): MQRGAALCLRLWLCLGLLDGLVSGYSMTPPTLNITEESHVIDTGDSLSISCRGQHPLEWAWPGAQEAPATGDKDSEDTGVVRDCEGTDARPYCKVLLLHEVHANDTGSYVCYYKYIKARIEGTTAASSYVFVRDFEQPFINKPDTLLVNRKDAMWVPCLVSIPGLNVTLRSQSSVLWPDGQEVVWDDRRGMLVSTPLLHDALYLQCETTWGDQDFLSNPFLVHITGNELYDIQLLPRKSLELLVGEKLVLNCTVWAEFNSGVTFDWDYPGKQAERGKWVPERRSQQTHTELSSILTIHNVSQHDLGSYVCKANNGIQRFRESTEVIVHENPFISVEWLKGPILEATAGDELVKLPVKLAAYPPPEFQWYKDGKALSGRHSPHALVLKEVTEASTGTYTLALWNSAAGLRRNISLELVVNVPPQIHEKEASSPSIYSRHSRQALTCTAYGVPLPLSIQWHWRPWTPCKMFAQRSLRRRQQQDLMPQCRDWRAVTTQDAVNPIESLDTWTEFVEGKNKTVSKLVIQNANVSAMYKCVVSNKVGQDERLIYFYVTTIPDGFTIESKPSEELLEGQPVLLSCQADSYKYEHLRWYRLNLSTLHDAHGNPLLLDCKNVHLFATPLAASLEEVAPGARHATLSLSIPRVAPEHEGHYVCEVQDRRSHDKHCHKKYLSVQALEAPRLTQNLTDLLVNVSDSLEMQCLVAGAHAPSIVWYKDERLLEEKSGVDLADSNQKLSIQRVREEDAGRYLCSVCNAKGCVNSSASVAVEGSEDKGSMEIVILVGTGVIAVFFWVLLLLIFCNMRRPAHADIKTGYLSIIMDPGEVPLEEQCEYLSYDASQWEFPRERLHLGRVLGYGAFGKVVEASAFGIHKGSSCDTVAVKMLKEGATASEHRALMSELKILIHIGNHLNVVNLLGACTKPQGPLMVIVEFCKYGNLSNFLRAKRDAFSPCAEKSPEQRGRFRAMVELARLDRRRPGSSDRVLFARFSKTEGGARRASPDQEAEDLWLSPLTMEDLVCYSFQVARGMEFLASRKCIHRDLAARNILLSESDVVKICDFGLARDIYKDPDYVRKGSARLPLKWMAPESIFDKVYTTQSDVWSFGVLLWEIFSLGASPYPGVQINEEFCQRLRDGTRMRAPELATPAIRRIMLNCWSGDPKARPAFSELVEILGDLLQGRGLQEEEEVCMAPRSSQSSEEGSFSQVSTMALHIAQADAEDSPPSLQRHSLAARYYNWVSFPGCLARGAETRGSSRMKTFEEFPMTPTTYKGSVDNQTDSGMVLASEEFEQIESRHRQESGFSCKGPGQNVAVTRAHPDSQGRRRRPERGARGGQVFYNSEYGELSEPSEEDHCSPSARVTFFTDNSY
# Chain of human Protein Tyrosine Phosphatase Non-receptor Type 4 (PTPN4), PTPN4 (gene 5775) (P29074 whole entry, looked up): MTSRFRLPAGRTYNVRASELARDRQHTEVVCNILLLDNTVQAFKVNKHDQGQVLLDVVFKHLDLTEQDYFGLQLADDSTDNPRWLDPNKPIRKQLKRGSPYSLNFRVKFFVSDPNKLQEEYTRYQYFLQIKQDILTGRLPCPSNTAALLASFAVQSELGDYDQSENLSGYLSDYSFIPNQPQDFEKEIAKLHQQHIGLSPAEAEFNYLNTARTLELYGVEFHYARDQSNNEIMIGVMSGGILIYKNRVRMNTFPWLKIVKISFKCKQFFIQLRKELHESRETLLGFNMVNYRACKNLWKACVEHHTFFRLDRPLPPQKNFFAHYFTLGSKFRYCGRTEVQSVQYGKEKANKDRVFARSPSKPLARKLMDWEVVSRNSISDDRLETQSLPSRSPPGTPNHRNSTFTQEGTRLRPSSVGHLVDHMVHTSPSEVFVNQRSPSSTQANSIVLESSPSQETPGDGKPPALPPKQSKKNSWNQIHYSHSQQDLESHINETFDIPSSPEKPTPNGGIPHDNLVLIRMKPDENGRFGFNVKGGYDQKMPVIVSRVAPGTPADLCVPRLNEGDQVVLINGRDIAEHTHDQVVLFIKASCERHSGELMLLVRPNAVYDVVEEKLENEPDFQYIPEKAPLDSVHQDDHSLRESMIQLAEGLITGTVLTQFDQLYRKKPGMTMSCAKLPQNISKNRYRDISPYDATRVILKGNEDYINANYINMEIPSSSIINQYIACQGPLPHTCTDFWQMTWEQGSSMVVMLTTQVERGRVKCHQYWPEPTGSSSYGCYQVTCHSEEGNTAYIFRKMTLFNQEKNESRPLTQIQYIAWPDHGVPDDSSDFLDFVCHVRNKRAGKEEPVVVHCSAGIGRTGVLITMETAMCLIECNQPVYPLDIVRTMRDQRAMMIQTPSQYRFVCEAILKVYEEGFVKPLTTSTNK
# Chain of human Sirtuin 3 (SIRT3), SIRT3 (gene 23410) (Q9NTG7 whole entry, looked up): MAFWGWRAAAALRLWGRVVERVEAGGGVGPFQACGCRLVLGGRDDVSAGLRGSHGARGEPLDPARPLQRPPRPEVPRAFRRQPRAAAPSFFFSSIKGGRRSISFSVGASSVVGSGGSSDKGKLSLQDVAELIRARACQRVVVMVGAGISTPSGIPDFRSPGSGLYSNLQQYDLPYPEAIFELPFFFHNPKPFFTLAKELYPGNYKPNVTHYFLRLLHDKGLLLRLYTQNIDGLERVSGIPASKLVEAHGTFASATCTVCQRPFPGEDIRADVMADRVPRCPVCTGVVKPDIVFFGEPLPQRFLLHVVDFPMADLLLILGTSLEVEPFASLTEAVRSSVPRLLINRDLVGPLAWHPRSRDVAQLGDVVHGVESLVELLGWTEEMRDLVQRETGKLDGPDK
structure (smiles),measurement,setting,value
NC(=O)N(O)[C@@H]1C=C[C@H](Oc2cccc(Oc3ccc(F)cc3)c2)C1,outcome,[1],inactive
O=C(O)Cc1cc(I)c(Oc2cc(I)c(O)c(I)c2)c(I)c1,outcome,[2],inactive
same,AC50,[3],1.6 µM (active)
same,outcome,[4],inactive
same,outcome,[5],inactive
ClC1=C(Cl)C(Cl)(Cl)C(Cl)=C1Cl,outcome,[6],inactive
same,outcome,[7],inactive
same,outcome,[8],inactive
CCCCOCCO,outcome,[9],inactive
same,outcome,[4],inactive
CC(=O)CC(C)(C)O,outcome,[10],inactive
N#C[C@@H]1CC(F)(F)CN1C(=O)CNC1CC2CCC(C1)N2c1ncccn1 (stereo partly specified),outcome,[8],inactive
CCCOC(=O)c1ccc(O)cc1,outcome,[4],inactive
CC1=C(/C=C/C(C)=C/C=C/C(C)=C/C(=O)O)C(C)(C)CCC1,outcome,[4],inactive
same,outcome,[11],inactive
O=c1c(-c2ccc(O)cc2)coc2cc(O)ccc12,outcome,[7],inactive
same,outcome,[10],inactive
CC[C@H](C)[C@@H](C(=O)O)n1sc2ccccc2c1=O,outcome,[8],inactive
same,outcome,[12],inactive
CCCCCCCC(=O)O,outcome,[13],inactive
same,outcome,[9],inactive
same,AC50,[12],6.65 µM (active)
same,outcome,[11],inactive
COc1ccc([N+](=O)[O-])cc1N,outcome,[14],inactive
CCCOc1sc(C(=O)N2CCC(c3cc(CN)ccc3F)CC2)c(C)c1Br,outcome,[15],inactive
same,AC50,[11],4.64 µM (active)
c1ccc2c(c1)ccc1ccccc12,outcome,[15],inactive
CCCCC(CC)COC(=O)CCCCC(=O)OCC(CC)CCCC (stereo unspecified),outcome,[12],inactive
CCN(CC)CCNc1ccc(CNC=O)c2sc3ccc(OC)cc3c(=O)c12,outcome,[16],inactive
same,outcome,[17],inactive
same,outcome,[9],inactive
same,outcome,[12],inactive
same,outcome,[18],inactive
same,outcome,[11],inactive
same,outcome,[5],inactive
CC(C)(C)c1cccc(C(C)(C)C)c1O,outcome,[9],inactive
same,outcome,[4],inactive
NC(=O)N1C(=O)C(C(=O)c2cc(Cl)cs2)c2cc(F)c(Cl)cc21 (stereo unspecified),outcome,[15],inactive
same,outcome,[11],inactive
Cc1cc(CCN2CCN(c3nsc4ccccc34)CC2)cc2c1NC(=O)CC2(C)C,outcome,[12],inactive
CCCCCCCCCCCCc1ccccc1S(=O)(=O)O,AC50,[13],15.5 µM (active)
same,AC50,[6],13.3 µM (active)
same,AC50,[7],11.3 µM (active)
same,AC50,[16],21.1 µM (active)
same,AC50,[10],38.2 µM (active)
same,AC50,[8],19.8 µM (active)
same,AC50,[1],4.22 µM (active)
same,AC50,[14],13.4 µM (active)
same,AC50,[19],25 µM (active)
same,AC50,[17],25 µM (active)
same,AC50,[20],16.3 µM (active)
same,AC50,[9],24.4 µM (active)
same,outcome,[2],inactive
same,AC50,[5],9.14 µM (active)
COCC(C)OCC(C)O (stereo unspecified),outcome,[7],inactive
same,outcome,[16],inactive
same,outcome,[8],inactive
same,outcome,[1],inactive
same,outcome,[19],inactive
same,outcome,[9],inactive
same,outcome,[12],inactive
same,outcome,[2],inactive
CCC(=C(c1ccc(O)cc1)c1ccc(OCCN(C)C)cc1)c1ccccc1,outcome,[13],inactive
same,outcome,[18],inactive
same,AC50,[11],0.408 µM (active)
CN1CCC[C@H]1c1cccnc1,outcome,[8],inactive
Cc1oc(-c2ccccc2)nc1CCOc1ccc(C[C@H](Nc2ccccc2C(=O)c2ccccc2)C(=O)O)cc1,AC50,[9],18.3 µM (active)
Nc1cccc2c(N)cccc12,outcome,[17],inactive
same,outcome,[12],inactive
same,outcome,[18],inactive
same,outcome,[5],inactive
